Compound activity from PubChem BioAssay.
BRCA1 expr act: BRCA1 expression activation; 1.1% of 380,000 active; MCF7-BRCA1-FFLuc reporter, luminescence, 48 h; response scale: scaled: vehicle 0%, 10 µM genistein 100%; Potency, µM (top dose mostly 46.1 µM), inactives show at the top dose activation, usual class: activators; AID 624202; further: potency means the concentration at half of the fitted maximal effect; nearly all actives have a fitted effect of over 80% in size
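Luminescence from a BRCA1-driven firefly luciferase in MCF7 cells was read after 48 h compound exposure at 37 C. Data normalized against DMSO and a 10microM genistein activation control, then curve-fitted across the titration.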
Giardia kill: kills Giardia lamblia. Giardia lamblia trophozoite viability. activity change, % at 7.66 µM, hits read low. 0.15% of 340,000 active. AID 540267; in the data active means activity change below about -80%; inconclusive means between about -30% and that limit;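 further: parasites exposed to compound for two days anaerobically before the ATP read; on the % scale 0 is the no-effect control and ±100 the full control effect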
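Media and compound were dispensed first, then trophozoites at 100 cells/well; plates sat 48 hrs at 37 deg C without oxygen before ATP luminescence reagent was added and read after 15-30 min at room temperature.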
RORg inh: blocks mouse ROR gamma transcriptional activity | Potency, µM (titrated, usually from 53.6 µM), for inactives: at the top dose activity change, negative = inhibition, hits mostly inhibitors | 5.4% of 310,000 active | Drosophila S2 Gal4-RORgamma UAS-luciferase reporter, 20 h; further: potency means the concentration at half of the fitted maximal effect; on the % scale 0 is the no-effect control and ±100 the full control effect; nearly all actives have a fitted effect of over 60% in size
Target sequence (P51450 whole entry, looked up, the tested form may be a part): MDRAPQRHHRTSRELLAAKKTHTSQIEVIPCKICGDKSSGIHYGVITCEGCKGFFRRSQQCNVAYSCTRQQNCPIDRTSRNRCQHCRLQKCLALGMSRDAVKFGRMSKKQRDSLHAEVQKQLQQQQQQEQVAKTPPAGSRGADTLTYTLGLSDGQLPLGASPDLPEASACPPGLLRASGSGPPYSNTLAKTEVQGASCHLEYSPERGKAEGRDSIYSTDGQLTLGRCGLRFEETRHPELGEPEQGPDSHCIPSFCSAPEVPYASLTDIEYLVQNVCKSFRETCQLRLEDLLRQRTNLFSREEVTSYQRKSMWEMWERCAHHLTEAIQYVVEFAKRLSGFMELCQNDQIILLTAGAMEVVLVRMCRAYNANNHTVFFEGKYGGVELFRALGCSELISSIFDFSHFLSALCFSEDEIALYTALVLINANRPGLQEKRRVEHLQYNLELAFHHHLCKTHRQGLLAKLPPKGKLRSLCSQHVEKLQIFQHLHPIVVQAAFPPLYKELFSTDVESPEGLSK
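Drosophila S2 cells stably expressing Gal4-DBD/mouse RORγ fusion under metallothionein promoter plus UAS-luciferase; compound 1 h, then 700 uM CuSO4 induction for 20 h at ambient temperature; inhibition read as reduced luminescence.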
p53 reactivator: mutant p53 re-activation in reporter cells | 0.063% of 320,000 active | H1299 p53-A138V BP100-luciferase reporter, luminescence, 24 h | AID 504706 | Potency, µM (series often up to 92.2 µM), for the others: top-dose activity change, positive = activation, actives largely listed as activators; further: potency means the concentration at half of the fitted maximal effect; % of control where 0% means no effect; nearly all actives have a fitted effect of over 45% in size
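p53-null H1299 cells stably carrying temperature-sensitive p53-A138V and a BP100-luciferase reporter were pinned with compounds (4-point, 1:5 series) and held 24 hrs at 37 deg C. Luminescence was read 10 min after detection reagent.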
ELG1 DNA repair: ELG1-dependent DNA repair inhibition | AID 504467 | 2.3% of 330,000 active | HEK293T ELG1-luciferase reporter, luminescence, 16 h; DNA damage induced by 5-fluorouridine | Potency, µM (series often up to 46.1 µM), for inactives: at the highest dose activity change, negative = inhibition, usual class: inhibitors; further: potency means the concentration at half of the fitted maximal effect; on the % scale 0 is the no-effect control and ±100 the full control effect; nearly all actives have a fitted effect of over 55% in size
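DMSO vehicle served as the neutral condition. Each well held 2,000 cells given 5-fluorouridine plus compound; after 16 hr at 37 °C/5% CO2, ONE-Glo was added and luciferase measured 30 min later.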
Gal4-VP16 FLuc: Gal4-VP16 reporter inhibition counter-screen. Potency, µM (highest dose often 53.6 µM), for inactives: at the top dose activity, negative = inhibition, hits mostly inhibitors. Drosophila S2 Gal4-VP16 UAS-luciferase, luminescence, 20 h. 3.5% of 310,000 active;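 further: Gal4-VP16 expression switched on by copper sulfate through the metallothionein promoter; potency means the concentration at half of the fitted maximal effect; on the % scale 0 is the no-effect control and ±100 the full control effect; nearly all actives have a fitted effect of over 50% in size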
ELG1 FLuc counter: luciferase inhibition in cell-free luciferin readout for ELG1 hits; cell-free firefly luciferase luminescence counter-screen, ViewLux; shares compounds with ELG1 DNA repair; 3% of 350 active; Potency, µM (highest dose often 46.1 µM), without a hit: at the top dose activity change, negative = inhibition, actives largely listed as inhibitors; AID 624247; further: potency means the concentration at half of the fitted maximal effect; on the % scale 0 is the no-effect control and ±100 the full control effect
ELG1 Luc conf: inhibits ELG1-dependent DNA repair in HEK293T cells, confirmed; AID 624248; Potency, µM (highest dose often 46.1 µM), without a hit: at the top dose activity change, negative = inhibition, most hits filed as inhibitors; HEK293T ELG1-luciferase levels, luminescence; cells co-treated with 5-fluorouridine; shares compounds with ELG1 DNA repair; 68% of 670 active; further: potency means the concentration at half of the fitted maximal effect; on the % scale 0 is the no-effect control and ±100 the full control effect; nearly all actives have a fitted effect of over 55% in size
ELG1 MMS Luc: MMS-stimulated human ELG1 repair inhibition, confirmed; shares compounds with ELG1 DNA repair; 53% of 670 active; HEK293T luciferase-tagged ELG1 level, MMS stimulated; Potency, µM (titrated, usually from 46.1 µM), inactives show at the highest dose activity change, negative = inhibition, most hits filed as inhibitors; further: potency means the concentration at half of the fitted maximal effect; on the % scale 0 is the no-effect control and ±100 the full control effect; nearly all actives have a fitted effect of over 60% in size
ELG1 5FU viab: confirmation of ELG1 repair inhibitors: viability with 5FU; Potency, µM (titrated, usually from 46.1 µM), inactives show at the highest dose activity change, negative = viability loss, most hits filed as cytotoxic; cell viability with 5-FU, ELG1-dependent repair; 670 tested, under 10 active; AID 624250; shares compounds with ELG1 DNA repair;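 further: ELG1-luc HEK293T cells cotreated with 5-fluorouridine at 10 µM final; potency means the concentration at half of the fitted maximal effect; viability measured 16 h after compound addition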
ELG1 MMS viab: confirmation of ELG1 repair inhibitors: viability with MMS; 33% of 670 active; Cell viability with MMS, ELG1-dependent DNA repair; shares compounds with ELG1 DNA repair; Potency, µM (highest dose often 46.1 µM), for the others: at the top dose activity change, negative = viability loss, hits mostly cytotoxic;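 further: ELG1-luc HEK293T cells co-treated with 10 µM MMS; potency means the concentration at half of the fitted maximal effect; viability read 16 h after compound addition; on the % scale 0 is the no-effect control and ±100 the full control effect; nearly all actives have a fitted effect of over 60% in size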
Cell viab unstim: counter-screen for ELG1 repair inhibitors: unstimulated cell viability | shares compounds with ELG1 DNA repair | cell viability counter-screen, unstimulated, luminescence | Potency, µM (top dose mostly 45.9 µM), for the others: at the highest dose activity change, negative = loss of viability, actives largely listed as cytotoxic | 8% of 900 active;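 further: potency means the concentration at half of the fitted maximal effect; compound exposure lasted 16 hours before reading; on the % scale 0 is the no-effect control and ±100 the full control effect; nearly all actives have a fitted effect of over 55% in size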
FLuc biochem: inhibits purified firefly luciferase, counter-screen for ELG1 hits. shares compounds with ELG1 DNA repair. purified firefly luciferase, luminescence counter-screen. Potency, µM (doses to about 57.5 µM), inactives show at the top dose activity, negative = inhibition, hits mostly inhibitors. 10% of 350 active. AID 624253; further: potency means the concentration at half of the fitted maximal effect; on the % scale 0 is the no-effect control and ±100 the full control effect
* marks the source's active call; other numbers are inactive results; ? = inconclusive; / = no result given; [ ] = another dose, or the depositor's remark. Sampled rows, rich in hits. Any-hit rate of the full collection: about 7.6%. Unless noted, the call rests on the fitted dose curve; in most records, active means well fitted curve in the direction sought with a large enough effect; inconclusive means small, poorly fitted or top-dose-only effect, or another doubt; inactive means no such curve, though single readings can be large; an effect the other way counts as inactive or inconclusive.

SMILES	BRCA1 expr act	Giardia kill	RORg inh	p53 reactivator	ELG1 DNA repair	Gal4-VP16 FLuc	ELG1 FLuc counter	ELG1 Luc conf	ELG1 MMS Luc	ELG1 5FU viab	ELG1 MMS viab	Cell viab unstim	FLuc biochem
CCOc1ccc(NC(=O)CN(C)C(=O)C2CCN(c3ncnc4sc(C)c(C)c34)CC2)cc1OCC	-24.8%	16.8	/	/	14.6µM*	/	?	15.8µM*	25µM*	?	?	-14.3%	1.4%
Cc1nc(N)nc(N)c1/C=C/C(C)(C)c1ccc(Cl)cc1	-46.4%	-24.4	?	-6.2%	0.231µM*	?	?	7.92µM*	14.1µM*	?	?	0.0561µM*	6.0%
CC1CCCN(c2nc3c(c(=O)[nH]c(=O)n3C)n2CCSc2ncccn2)C1 (stereo not drawn)	/	/	-20.2%	-1.5%	10.1%	3.1%	/	/	/	/	/	/	/
CCC1=NN(C(=O)Cc2ccc([N+](=O)[O-])cc2)C(O)(C(F)(F)F)C1 (stereo not drawn)	-15.9%	-28.2	?	-2.1%	1.7%	9.9%	/	/	/	/	/	/	/
Cc1cc(C(=O)COC(=O)c2cccnc2Cl)c(C)n1C	?	?	/	-2.0%	?	/	-8.1%	/	/	/	/	?	0.259µM*
Cn1cnc2c(F)c(Nc3ccc(Br)cc3Cl)c(C(=O)NOCCO)cc21	/	/	/	/	/	/	/	/	/	/	/	-24.9%	/
CN(C)c1ccc(N=Nc2ccc(/C=C/c3ccnc4ccccc34)cc2)cc1	45.9%	/	/	/	/	/	/	/	/	/	/	?	/
C/C(=N\Nc1ccc(S(=O)(=O)Nc2ccccc2)cc1[N+](=O)[O-])c1ccncc1	/	/	6.7%	16.4%	-14.7%	1.1%	/	/	/	/	/	/	/
Cn1ncc(Br)c1C(=O)N/N=C/c1cccc(OC2CSC2)c1	-6.3%	9.6	-6.5%	-13.7%	4.11µM*	-15.8%	/	-7.3%	5.9%	-6.3%	?	-10.5%	/
CC(=O)c1cccc(NC(=O)COc2cc3oc(=O)c(CC(C)O)c(C)c3cc2Cl)c1 (stereo not drawn)	-1.4%	6.7	-25.4%	-9.2%	4.11µM*	-9.8%	/	6.28µM*	22.3µM*	?	0.2%	?	/
Cc1c(NC(=O)c2cc(-c3cccs3)nc3ccccc23)c(=O)n(-c2ccccc2)n1C	-17.2%	2.4	-10.2%	-3.6%	2.91µM*	-5.4%	-6.7%	2.81µM*	7.92µM*	2.9%	?	?	-13.1%
Cc1cn(C2OC(COC(=O)c3ccccc3)C(OC(=O)c3ccccc3)C2OC(=O)c2ccccc2)c(=O)[nH]c1=O (stereo not drawn)	-31.9%	0.2	30.6%	-10.8%	4.61µM*	-18.7%	/	3.15µM*	-19.4%	?	?	5.9%	/
O/N=C/c1cn(-c2ccccc2)nc1-c1ccc2c(c1)OCCO2	24.6%	-9.8	39.7%	-3.8%	?	-3.5%	/	/	/	/	/	/	/
CCOC(=O)N1CCC(NC(=O)C2CCCN(Cc3nc(-c4ccc(CC)cc4)oc3C)C2)CC1 (stereo not drawn)	-37.2%	-2.1	17.2%	-11.3%	2.31µM*	?	-1.6%	7.92µM*	2.5µM*	4.1%	3.15µM*	?	0.9%
CC(=O)Nc1ccc(/C=C/c2sc3ccccc3[n+]2CCCCI)cc1	?	/	/	/	/	/	/	/	/	/	/	-18.0%	/
O=C1[C@H]2[C@H]3[C@H](O)[C@H](O)C/C(=N/OC[C@@H](O)COCc4ccco4)[C@H]3CC[C@@H]2C(=O)N1C[C@@H]1CCCO1	/	/	-5.4%[10 µM]	/	/	1.6%[10 µM]	/	/	/	/	/	/	/
O=[N+]([O-])c1ccc(CNC2CCCc3ccccc32)cc1 (stereo not drawn)	18.4%	27.3	14.4%	-2.8%	-8.2%	-5.3%	/	/	/	/	/	/	/
O=C(c1cc(COc2ccc3ncccc3c2)on1)N1CCCC1	-32.2%	33.1	?	0.3%	?	12.6µM*	25.1%	40.6%	12.6µM*	-1.4%	15.8µM*	?	?
CC1CN(C(=O)COC(=O)/C=C/c2cccc([N+](=O)[O-])c2)CC(C)O1 (stereo not drawn)	-64.1%	-12.5	/	21.4%	1.46µM*	/	/	-16.6%	?	-4.8%	?	?	/
O=C(Nc1cccc(F)c1)c1cc(S(=O)(=O)N2CCOCC2)ccc1N1CCCC1	-6.4%	7.0	/	8.0%	9.0%	/	/	/	/	/	/	/	/
COc1cccc(C(=O)Nc2cccc3ccccc23)c1OC	34.1%	-14.7	44.8%	9.5%	?	0.8%	/	/	/	/	/	/	/
O=C(Nc1ccc(-n2cccc2)cc1)C1CC1	59.7%	-0.4	25.4%	1.7%	27.5%	16.2%	/	/	/	/	/	/	/
CCCCc1ccc(NC(=O)C(=O)NCCN2CCN(Cc3ccc([N+](=O)[O-])cc3)CC2)cc1	-0.4%	31.2	?	-2.0%	3.26µM*	-28.1%	/	?	0.791µM*	-0.1%	1.25µM*	-14.8%	/
COc1ccc(-c2noc(CCCC(=O)NC3CCCC3)n2)cc1	-51.2%	-22.6	4.47µM*	-8.8%	4.61µM*	14.1µM*	/	?	5.6µM*	1.5%	7.05µM*	?	/
CN(C)c1ccc(/C=C/c2ccnc3ccc(F)cc23)cc1	/	/	/	/	/	/	-8.5%	/	/	/	/	-14.4%	0.184µM*
Clc1ccccc1-c1nc(-n2ccnc2)c2ccccc2n1	/	/	?	/	/	-10.6%	/	/	/	/	/	/	/
Cc1ccn2nc(C(=O)OCC(=O)N(CC(C)C)C3CCS(=O)(=O)C3)nc2n1 (stereo not drawn)	-3.7%	-7.4	/	-5.2%	14.0%	/	/	/	/	/	/	/	/
